These binders were tested against AgAbp1 (assay: SPOT peptide array binding signal intensity (averaged, normalized) (arbitrary units (background-subtracted, floor 0; scale differs between SH3 domains)); higher = stronger binding of the SH3 domain to the peptide).
Summary of the method: (§1)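 Binding signal refers to normalized, background-subtracted spot intensity averaged over replicates, expressed in arbitrary units that differ between domains. GST-fused SH3 domains from four yeast species were incubated at 10 μg/ml overnight at 4°C on cellulose membranes of synthetic 15-mer peptides with cysteines replaced by serines. Bound protein was detected with anti-GST antibody, an HRP anti-mouse secondary and luminol, and quantified with Genespotter.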

Binder | SPOT peptide array binding signal intensity
PPIPIVPSSPAPPLP | ≤ 0

Each binder was assayed against AgBbc1 in the same assay as above.
Summary of the method: as §1

Binder | SPOT peptide array binding signal intensity
PPIPIVPSSPAPPLP | ≤ 0

Each binder was assayed against AgBem1-D1 in the same assay as above.
Summary of the method: as §1

Binder | SPOT peptide array binding signal intensity
PPIPIVPSSPAPPLP | ≤ 0

These binders were tested against AgBzz1-D1 in the same assay as above.
Summary of the method: as §1

Binder | SPOT peptide array binding signal intensity
PPIPIVPSSPAPPLP | 28

Each binder was assayed against AgBzz1-D2 in the same assay as above.
Summary of the method: as §1

Binder | SPOT peptide array binding signal intensity
PPIPIVPSSPAPPLP | ≤ 0

The binders below were run against AgCyk3 in the same assay as above.
Summary of the method: as §1

Binder | SPOT peptide array binding signal intensity
PPIPIVPSSPAPPLP | ≤ 0

Each binder was assayed against AgFus1 in the same assay as above.
Summary of the method: as §1

Binder | SPOT peptide array binding signal intensity
PPIPIVPSSPAPPLP | ≤ 0

What follows are binders tested against AgHof1 in the same assay as above.
Summary of the method: as §1

Binder | SPOT peptide array binding signal intensity
PPIPIVPSSPAPPLP | ≤ 0

Each binder was assayed against AgHse1 in the same assay as above.
Summary of the method: as §1

Binder | SPOT peptide array binding signal intensity
PPIPIVPSSPAPPLP | ≤ 0

The binders below were run against AgLsb1 in the same assay as above.
Summary of the method: as §1

Binder | SPOT peptide array binding signal intensity
PPIPIVPSSPAPPLP | ≤ 0

The binders below were run against AgLsb4 in the same assay as above.
Summary of the method: as §1

Binder | SPOT peptide array binding signal intensity
PPIPIVPSSPAPPLP | ≤ 0

These binders were tested against AgMyo5 in the same assay as above.
Summary of the method: as §1

Binder | SPOT peptide array binding signal intensity
PPIPIVPSSPAPPLP | 2150

The binders below were run against AgNbp2 in the same assay as above.
Summary of the method: as §1

Binder | SPOT peptide array binding signal intensity
PPIPIVPSSPAPPLP | ≤ 0

Each binder was assayed against AgRvs167 in the same assay as above.
Summary of the method: as §1

Binder | SPOT peptide array binding signal intensity
PPIPIVPSSPAPPLP | ≤ 0

What follows are binders tested against AgSho1 in the same assay as above.
Summary of the method: as §1

Binder | SPOT peptide array binding signal intensity
PPIPIVPSSPAPPLP | ≤ 0

Each binder was assayed against AgSla1-D1-D2 in the same assay as above.
Summary of the method: as §1

Binder | SPOT peptide array binding signal intensity
PPIPIVPSSPAPPLP | ≤ 0

The binders below were run against AgSla1-D3 in the same assay as above.
Summary of the method: as §1

Binder | SPOT peptide array binding signal intensity
PPIPIVPSSPAPPLP | ≤ 0

These binders were tested against CaAbp1-D1 in the same assay as above.
Summary of the method: as §1

Binder | SPOT peptide array binding signal intensity
PPIPIVPSSPAPPLP | ≤ 0

Each binder was assayed against CaAbp1-D2 in the same assay as above.
Summary of the method: as §1

Binder | SPOT peptide array binding signal intensity
PPIPIVPSSPAPPLP | ≤ 0

Each binder was assayed against CaBbc1 in the same assay as above.
Summary of the method: as §1

Binder | SPOT peptide array binding signal intensity
PPIPIVPSSPAPPLP | 0.5

These binders were tested against CaBem1-D1 in the same assay as above.
Summary of the method: as §1

Binder | SPOT peptide array binding signal intensity
PPIPIVPSSPAPPLP | ≤ 0

Each binder was assayed against CaBzz1-D1 in the same assay as above.
Summary of the method: as §1

Binder | SPOT peptide array binding signal intensity
PPIPIVPSSPAPPLP | ≤ 0

Each binder was assayed against CaBzz1-D2 in the same assay as above.
Summary of the method: as §1

Binder | SPOT peptide array binding signal intensity
PPIPIVPSSPAPPLP | ≤ 0

These binders were tested against CaCyk3 in the same assay as above.
Summary of the method: as §1

Binder | SPOT peptide array binding signal intensity
PPIPIVPSSPAPPLP | ≤ 0

These binders were tested against CaFus1 in the same assay as above.
Summary of the method: as §1

Binder | SPOT peptide array binding signal intensity
PPIPIVPSSPAPPLP | ≤ 0

Each binder was assayed against CaHof1 in the same assay as above.
Summary of the method: as §1

Binder | SPOT peptide array binding signal intensity
PPIPIVPSSPAPPLP | ≤ 0

Each binder was assayed against CaHse1 in the same assay as above.
Summary of the method: as §1

Binder | SPOT peptide array binding signal intensity
PPIPIVPSSPAPPLP | ≤ 0

The binders below were run against CaLsb1 in the same assay as above.
Summary of the method: as §1

Binder | SPOT peptide array binding signal intensity
PPIPIVPSSPAPPLP | ≤ 0

What follows are binders tested against CaLsb4 in the same assay as above.
Summary of the method: as §1

Binder | SPOT peptide array binding signal intensity
PPIPIVPSSPAPPLP | ≤ 0

Each binder was assayed against CaMyo5 in the same assay as above.
Summary of the method: as §1

Binder | SPOT peptide array binding signal intensity
PPIPIVPSSPAPPLP | 833

The binders below were run against CaNbp2 in the same assay as above.
Summary of the method: as §1

Binder | SPOT peptide array binding signal intensity
PPIPIVPSSPAPPLP | 47.5

Each binder was assayed against CaRvs167 in the same assay as above.
Summary of the method: as §1

Binder | SPOT peptide array binding signal intensity
PPIPIVPSSPAPPLP | ≤ 0

These binders were tested against CaRvs167-3 in the same assay as above.
Summary of the method: as §1

Binder | SPOT peptide array binding signal intensity
PPIPIVPSSPAPPLP | ≤ 0

These binders were tested against CaSho1 in the same assay as above.
Summary of the method: as §1

Binder | SPOT peptide array binding signal intensity
PPIPIVPSSPAPPLP | ≤ 0

The binders below were run against CaSla1-D1-D2 in the same assay as above.
Summary of the method: as §1

Binder | SPOT peptide array binding signal intensity
PPIPIVPSSPAPPLP | ≤ 0

These binders were tested against CaSla1-D3 in the same assay as above.
Summary of the method: as §1

Binder | SPOT peptide array binding signal intensity
PPIPIVPSSPAPPLP | ≤ 0

The binders below were run against ScAbp1 in the same assay as above.
Summary of the method: as §1

Binder | SPOT peptide array binding signal intensity
PPIPIVPSSPAPPLP | ≤ 0

These binders were tested against ScBbc1 in the same assay as above.
Summary of the method: as §1

Binder | SPOT peptide array binding signal intensity
PPIPIVPSSPAPPLP | ≤ 0

These binders were tested against ScBem1-D1 in the same assay as above.
Summary of the method: as §1

Binder | SPOT peptide array binding signal intensity
PPIPIVPSSPAPPLP | ≤ 0

The binders below were run against ScBzz1-D1 in the same assay as above.
Summary of the method: as §1

Binder | SPOT peptide array binding signal intensity
PPIPIVPSSPAPPLP | ≤ 0

The binders below were run against ScBzz1-D2 in the same assay as above.
Summary of the method: as §1

Binder | SPOT peptide array binding signal intensity
PPIPIVPSSPAPPLP | ≤ 0

Each binder was assayed against ScCyk3 in the same assay as above.
Summary of the method: as §1

Binder | SPOT peptide array binding signal intensity
PPIPIVPSSPAPPLP | ≤ 0

What follows are binders tested against ScFus1 in the same assay as above.
Summary of the method: as §1

Binder | SPOT peptide array binding signal intensity
PPIPIVPSSPAPPLP | ≤ 0

The binders below were run against ScHof1 in the same assay as above.
Summary of the method: as §1

Binder | SPOT peptide array binding signal intensity
PPIPIVPSSPAPPLP | 1.5

Each binder was assayed against ScHse1 in the same assay as above.
Summary of the method: as §1

Binder | SPOT peptide array binding signal intensity
PPIPIVPSSPAPPLP | ≤ 0

Each binder was assayed against ScLsb1 in the same assay as above.
Summary of the method: as §1

Binder | SPOT peptide array binding signal intensity
PPIPIVPSSPAPPLP | ≤ 0

What follows are binders tested against ScLsb2 in the same assay as above.
Summary of the method: as §1

Binder | SPOT peptide array binding signal intensity
PPIPIVPSSPAPPLP | ≤ 0

Each binder was assayed against ScLsb3 in the same assay as above.
Summary of the method: as §1

Binder | SPOT peptide array binding signal intensity
PPIPIVPSSPAPPLP | ≤ 0

What follows are binders tested against ScLsb4 in the same assay as above.
Summary of the method: as §1

Binder | SPOT peptide array binding signal intensity
PPIPIVPSSPAPPLP | ≤ 0

What follows are binders tested against ScMyo3 in the same assay as above.
Summary of the method: as §1

Binder | SPOT peptide array binding signal intensity
PPIPIVPSSPAPPLP | 2260

What follows are binders tested against ScMyo5 in the same assay as above.
Summary of the method: as §1

Binder | SPOT peptide array binding signal intensity
PPIPIVPSSPAPPLP | 1940

Each binder was assayed against ScNbp2 in the same assay as above.
Summary of the method: as §1

Binder | SPOT peptide array binding signal intensity
PPIPIVPSSPAPPLP | ≤ 0

Each binder was assayed against ScPex13 in the same assay as above.
Summary of the method: as §1

Binder | SPOT peptide array binding signal intensity
PPIPIVPSSPAPPLP | ≤ 0

These binders were tested against ScRvs167 in the same assay as above.
Summary of the method: as §1

Binder | SPOT peptide array binding signal intensity
PPIPIVPSSPAPPLP | ≤ 0

The binders below were run against ScSho1 in the same assay as above.
Summary of the method: as §1

Binder | SPOT peptide array binding signal intensity
PPIPIVPSSPAPPLP | ≤ 0

What follows are binders tested against ScSla1-D1-D2 in the same assay as above.
Summary of the method: as §1

Binder | SPOT peptide array binding signal intensity
PPIPIVPSSPAPPLP | ≤ 0

The binders below were run against ScSla1-D3 in the same assay as above.
Summary of the method: as §1

Binder | SPOT peptide array binding signal intensity
PPIPIVPSSPAPPLP | 0.25

Each binder was assayed against SpAbp1-D1 in the same assay as above.
Summary of the method: as §1

Binder | SPOT peptide array binding signal intensity
PPIPIVPSSPAPPLP | ≤ 0

Each binder was assayed against SpBbc1 in the same assay as above.
Summary of the method: as §1

Binder | SPOT peptide array binding signal intensity
PPIPIVPSSPAPPLP | 3.5

What follows are binders tested against SpBzz1-D1 in the same assay as above.
Summary of the method: as §1

Binder | SPOT peptide array binding signal intensity
PPIPIVPSSPAPPLP | ≤ 0

The binders below were run against SpBzz1-D2 in the same assay as above.
Summary of the method: as §1

Binder | SPOT peptide array binding signal intensity
PPIPIVPSSPAPPLP | ≤ 0

What follows are binders tested against SpCyk3 in the same assay as above.
Summary of the method: as §1

Binder | SPOT peptide array binding signal intensity
PPIPIVPSSPAPPLP | ≤ 0

What follows are binders tested against SpHof1 in the same assay as above.
Summary of the method: as §1

Binder | SPOT peptide array binding signal intensity
PPIPIVPSSPAPPLP | ≤ 0

What follows are binders tested against SpHof1-2 in the same assay as above.
Summary of the method: as §1

Binder | SPOT peptide array binding signal intensity
PPIPIVPSSPAPPLP | ≤ 0

These binders were tested against SpHof1-3 in the same assay as above.
Summary of the method: as §1

Binder | SPOT peptide array binding signal intensity
PPIPIVPSSPAPPLP | ≤ 0

These binders were tested against SpHse1 in the same assay as above.
Summary of the method: as §1

Binder | SPOT peptide array binding signal intensity
PPIPIVPSSPAPPLP | 26.8

These binders were tested against SpLsb1 in the same assay as above.
Summary of the method: as §1

Binder | SPOT peptide array binding signal intensity
PPIPIVPSSPAPPLP | ≤ 0

Each binder was assayed against SpLsb4 in the same assay as above.
Summary of the method: as §1

Binder | SPOT peptide array binding signal intensity
PPIPIVPSSPAPPLP | ≤ 0

Each binder was assayed against SpMyo1 in the same assay as above.
Summary of the method: as §1

Binder | SPOT peptide array binding signal intensity
PPIPIVPSSPAPPLP | 1080

The binders below were run against SpNbp2 in the same assay as above.
Summary of the method: as §1

Binder | SPOT peptide array binding signal intensity
PPIPIVPSSPAPPLP | ≤ 0

Each binder was assayed against SpPex13 in the same assay as above.
Summary of the method: as §1

Binder | SPOT peptide array binding signal intensity
PPIPIVPSSPAPPLP | ≤ 0

What follows are binders tested against SpRvs167 in the same assay as above.
Summary of the method: as §1

Binder | SPOT peptide array binding signal intensity
PPIPIVPSSPAPPLP | ≤ 0

These binders were tested against SpSla1-D1-D2 in the same assay as above.
Summary of the method: as §1

Binder | SPOT peptide array binding signal intensity
PPIPIVPSSPAPPLP | ≤ 0

These binders were tested against SpSla1-D3 in the same assay as above.
Summary of the method: as §1

Binder | SPOT peptide array binding signal intensity
PPIPIVPSSPAPPLP | ≤ 0
